Screening results as filed in PubChem.
Only a selection was taken, and hits are over-represented in it overall.
AmpC inh detg = blocks E. coli AmpC beta-lactamase in detergent assay; 0.041% of 370,000 active; Potency, µM (series often up to 114 µM), for the others: at the highest dose activity change, negative = inhibition, actives largely listed as inhibitors; AmpC hydrolysis of nitrocefin, absorbance 480 nm, 0.01% Triton; P00811;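 also: potency is read from the fitted curve at half-maximal effect; 0% = no-compound wells and -100% = no-enzyme wells; nearly all actives have a fitted effect of over 25% in size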
Target sequence (P00811 whole entry, looked up): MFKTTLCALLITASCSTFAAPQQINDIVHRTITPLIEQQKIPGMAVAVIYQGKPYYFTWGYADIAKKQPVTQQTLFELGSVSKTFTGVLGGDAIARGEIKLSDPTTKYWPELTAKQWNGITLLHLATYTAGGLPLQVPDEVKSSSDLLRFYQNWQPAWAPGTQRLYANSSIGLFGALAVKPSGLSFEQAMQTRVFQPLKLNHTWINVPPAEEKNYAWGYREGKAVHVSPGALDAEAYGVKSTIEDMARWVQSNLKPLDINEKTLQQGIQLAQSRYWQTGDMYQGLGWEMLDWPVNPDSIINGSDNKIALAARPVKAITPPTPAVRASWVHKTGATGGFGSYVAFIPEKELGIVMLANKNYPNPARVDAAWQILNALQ
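AmpC (5.3 nM in the dispensed reagent) in 20 mM phosphate pH 7.0 with 0.01% (detergent screen) or 0.0001% Triton X-100 was preincubated with compounds for 15 min at room temperature. Nitrocefin was then added from an 800 uM solution, and hydrolysis was followed at 480 nm.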
Shiga inhibitor = inhibitors of Shiga toxin in Vero cells. inhibition, % at 38.7 µM. AID 2315. Vero cells, Shiga toxin protein synthesis inhibition reporter. 9.2% of 290,000 active; in the data active = inhibition mostly above about 28%, no sharp cut-off; inactive = mostly below about 43%; also: 0% is about no effect
CHX counter = counter-screen hit for Shiga toxin inhibitors, cycloheximide | cell reporter, cycloheximide protein synthesis inhibition counterscreen | max response, % | 12% of 300,000 active | AID 2314; in the data active = max response mostly above about 13%, no sharp cut-off; inactive = mostly below about 14%; also: read at 38.3 µM for the half of the compounds with a filed dose; 0% is about no effect
AmpC no deterg = AmpC beta-lactamase inhibition without detergent. P00811. AmpC nitrocefin hydrolysis, absorbance 480 nm, 0.0001% Triton. 0.52% of 330,000 active. Potency, µM (doses to about 57.1 µM), for the others: at the highest dose activity change, negative = inhibition, actives largely listed as inhibitors;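 also: potency is read from the fitted curve at half-maximal effect; plate controls were no compound for no effect and no enzyme for full effect; nearly all actives have a fitted effect of over 20% in size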
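AmpC (5.3 nM in the dispensed reagent) in 20 mM phosphate pH 7.0 with 0.01% (detergent screen) or 0.0001% Triton X-100 was preincubated with compounds for 15 min at room temperature. Nitrocefin was then added from an 800 uM solution, and hydrolysis was followed at 480 nm.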
NS1 inh = blocks influenza NS1 protein function; 0.4% of 270,000 active; Potency, µM (series often up to 46.1 µM), inactives show top-dose activity, positive = more growth; calls by dose curve; also: potency is read from the fitted curve at half-maximal effect; actives are rising curves; nearly all actives have a fitted effect of over 50% in size
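S. cerevisiae expressing influenza A NS1, grown in glucose, washed, then diluted 1:100 into pH 6.0 -URA galactose medium with 23 nl compound. Growth recovery read as OD600; NS1-free strain serves as control.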
Starred values were filed as active, the others as inactive. Unless noted, calls follow the shape of the dose curve; as a rule, active = well fitted curve in the direction sought with a large enough effect; inconclusive = small, poorly fitted or top-dose-only effect, or another doubt; inactive = no such curve, though single readings can be large; an effect the other way counts as inactive or inconclusive.

For COCCn1cnc2c1-c1ccc(OC)c(c1)OC/C=C\COc1cccc-2c1 the results were Shiga inhibitor -6.0 and CHX counter 16.2.
For COc1cc(C2NC(=O)NC(O)(C(F)(F)F)C2C(=O)c2ccc(Cl)cc2)ccc1O (stereo not drawn) the results were AmpC inh detg -0.9%, Shiga inhibitor 11.7, CHX counter 9.9, AmpC no deterg 0.7% and NS1 inh 1.2%.
`CC(C)C(=O)Nc1nnc(CCc2ccccc2)s1` gave AmpC inh detg 0.5%, Shiga inhibitor 30.0, CHX counter 18.7*, AmpC no deterg -6.3% and NS1 inh -10.1%.
`COc1cccc(/C=N/Nc2nn3cnnc3c3ccccc23)c1` gave AmpC inh detg 5.3%, Shiga inhibitor 21.9, CHX counter 4.5, AmpC no deterg -14.7% and NS1 inh 15.1%.
For Cc1[nH]c(C)c(S(=O)(=O)N(Cc2ccccc2)C(C)(C)C)c1C(=O)N1CCCC1 the results were AmpC inh detg inconclusive, Shiga inhibitor 14.6, CHX counter -4.6, AmpC no deterg 68.9% and NS1 inh -8.3%.
Cc1ccccc1/C=c1\s/c(=C\C(=O)C(C)(C)C)[nH]c1=O was read as AmpC inh detg 10.1%, Shiga inhibitor 42.3, CHX counter 24.1*, AmpC no deterg -40.5% and NS1 inh 5.7%.
For COc1ccc(C2=NN(Cc3ccccc3)C3C(=O)NC(=O)C23)cc1 (stereo not drawn) the results were AmpC inh detg -3.1%, Shiga inhibitor 39.8, CHX counter 19.7*, AmpC no deterg -19.4% and NS1 inh -2.9%.
`CCOC(=O)CSc1nc(=O)n2cc(C)ccc2n1` gave AmpC inh detg 4.4%, Shiga inhibitor 33.1, CHX counter 17.3*, AmpC no deterg -22.8% and NS1 inh 2.6%.
`CCOC(=O)CSc1nc2cc3c(cc2cc1C)OCO3` gave AmpC inh detg -2.5%, Shiga inhibitor 4.5, CHX counter -2.2, AmpC no deterg -5.6% and NS1 inh 3.8%.
Cc1ccc(C(=O)Nc2ncc([N+](=O)[O-])s2)cc1 was read as AmpC inh detg inconclusive, Shiga inhibitor -5.9, CHX counter -6.7, AmpC no deterg -18.0% and NS1 inh -141.8%.
`Cn1c(SCCOc2ccccc2F)nc2ccccc2c1=O` gave AmpC inh detg inconclusive, Shiga inhibitor 30.2, CHX counter 16.1 and AmpC no deterg -16.3%.
`O=C(CSC1=NC(=O)C(c2ccccc2)C(=O)N1)Nc1ccccc1[N+](=O)[O-]` (stereo not drawn) gave AmpC inh detg 4.7%, Shiga inhibitor 3.7, CHX counter 9.8 and AmpC no deterg -23.5%.
For CC(=O)Nc1nc(C)c(CCC2OCCO2)c(=O)[nH]1 the results were AmpC inh detg -12.2%, Shiga inhibitor -5.2, CHX counter -3.7, AmpC no deterg -10.9% and NS1 inh 3.1%.
Screening O=c1[nH]c(CSc2nnc(COc3ccccc3)n2-c2ccccc2)nc2ccccc12 returned AmpC inh detg -7.3%, Shiga inhibitor -5.3, CHX counter 1.8, AmpC no deterg -21.6% and NS1 inh -19.1%.
For O=C(CSc1ccccc1)NC1CCCCCCC1 the results were AmpC inh detg -7.7%, Shiga inhibitor 61.7*, CHX counter 40.2*, AmpC no deterg -16.6% and NS1 inh -13.8%.
`CSc1nnc(-c2ccccc2)o1` gave AmpC inh detg -19.1%, Shiga inhibitor 47.9, CHX counter -3.4, AmpC no deterg 100.6% and NS1 inh -2.1%.
Screening Cc1cccc(NC(=S)N2CCCCCC2)c1 returned AmpC inh detg 5.6%, Shiga inhibitor 21.3, CHX counter 8.0*, AmpC no deterg -17.3% and NS1 inh -4.0%.
Screening Cc1ccc2sc(NC(=O)c3ccc4c(c3)OCCO4)nc2c1C returned AmpC inh detg -2.5%.
CCc1ccc(/C([O-])=C(/C(=S)NCCN2CCOCC2)[n+]2ccccc2)cc1 was read as AmpC inh detg 4.4%, Shiga inhibitor -2.0, CHX counter -1.4, AmpC no deterg -2.1% and NS1 inh -0.6%.
`Cc1ccc(-n2nc(C)c(NC(=O)CCl)c2C)cc1C` gave AmpC inh detg inconclusive, Shiga inhibitor 101.3*, CHX counter 33.1*, AmpC no deterg -5.4% and NS1 inh 6.6%.
`Cc1ccc(-c2onc3ccc(C=O)cc23)cc1` gave AmpC inh detg -4.8%, Shiga inhibitor 98.6*, CHX counter 58.7*, AmpC no deterg -15.0% and NS1 inh -52.0%.
For C=CCc1cccc(CNc2cnc3ccccc3c2)c1O the results were AmpC inh detg inconclusive, Shiga inhibitor 20.5*, CHX counter 17.2*, AmpC no deterg -45.4% and NS1 inh 4.0%.
